Results on six compounds are retold here after PubChem BioAssay (Tox21).

Unmarked numbers belong to inactive results. Inconclusive results are not listed. The source made the active and inactive calls. Unless noted, calls come from the whole dose curve; as a rule, active = well fitted curve in the direction sought with a large enough effect in the repeat runs; inconclusive = weak or mixed curves; inactive = no such curve, though single readings can be large; an effect the other way counts as inactive or inconclusive.

Experiment [1] concerns the target Thyrotropin receptor (Homo sapiens) (UniProt P16473). Description: qHTS assay to identify small molecule agonists of the thyroid stimulating hormone receptor (TSHR) signaling pathway (AID 1224843; calls by dose curve; note: nearly all actives have a fitted effect of over 45% in size). An outline of the steps:
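Agonist-mode screen: TSHR HEK293 cells received test chemicals for half an hour at room temperature, then HTRF cAMP detection reagents for one hour prior to fluorescence measurement. Each chemical ran as a 15-concentration series, triplicated.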

Experiment [2] in a line: qHTS assay to identify small molecule agonists of the hypoxia (HIF-1) signaling pathway - cell viability counter screen (AID 1224844; calls by dose curve; note: nearly all actives have a fitted effect of over 50% in size). An outline of the steps: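 HRE-bla ME-180; 0.5% dFBS; cpd 17 h, 37C, 5% CO2; CellTiter-Glo lum., 30 min RT, post-FRET read, same wells.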
A short description of experiment [3]: qHTS assay to identify small molecule agonists of H2AX (AID 1224845; active = well fitted activation curve with a large enough effect in the signal ratio in the repeat runs, not every such curve was filed as active; the % refers to the signal ratio). The method in brief: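 Wild-type CHO-K1 cells, plated overnight, exposed 3hr at 37C to 15 concentrations (0.76% DMSO final). Lysed, then HTRF anti-pH2AX (S139) cryptate and anti-H2AX-d2 antibodies, 24 hr room temperature; 665/620 nm emission read.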
The nature of experiment [4]: qHTS assay to identify small molecule agonists of the hypoxia (HIF-1) signaling pathway (AID 1224846; active = well fitted activation curve with a large enough effect in the signal ratio in the repeat runs, not every such curve was filed as active; the % refers to the signal ratio). The method in brief: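 Reporter induction in HRE-bla ME-180 cells is taken as agonism: cells sit 5 hrs after plating, receive compounds or DMSO only, incubate 17 hrs at 37C under 5% CO2, and are loaded with CCF4-AM for beta-lactamase FRET measurement.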
The nature of experiment [5]: qHTS assay to identify small molecule agonists of H2AX - cell viability counter screen (AID 1224847; calls by dose curve; note: top concentration of the series differs between compounds; nearly all actives have a fitted effect of over 30% in size). An outline of the steps: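 Compounds tested at 15 concentrations were incubated 3 hr at 37C with wild-type CHO-K1 cells; cellular ATP-based luminescence (CellTiter-Glo) indicated viability.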
Experiment [6] is described as follows: qHTS assay to identify small molecule antagonists of the estrogen related receptor (ERR) signaling pathway from Tox21 library (AID 1224848). Note: nearly all actives have a fitted effect of over 50% in size. An outline of the steps: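 Quantitative high-throughput format: ERR reporter cells (2,000/well) pre-incubated 6 h, treated 18 h at 37 C with compounds in DMSO alongside positive and negative controls, then read by ONE-Glo luminescence.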

Experiment [7] is described as follows: qHTS assay to identify small molecule agonists of the estrogen related receptor (ERR) signaling pathway from Tox21 library (AID 1224849; calls by dose curve; note: nearly all actives have a fitted effect of over 15% in size). Particulars: ERR reporter cell line, ONE-Glo luciferase, 18 h; at 92.4 µM (top of the series) unless noted. The method in brief: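 Tox21 compounds tested for ERR agonism in an NTP reporter cell line: 18 h treatment at 37 C, then ONE-Glo luminescence.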

Experiment [8] is described as follows: qHTS RealTime-Glo MT Cell Viability Assay in HepG2 cells - 24 hour (AID 1224867). Note: nearly all actives have a fitted effect of over 50% in size. The method in brief:
(§1)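 Viability was tracked continuously by NanoLuc luminescence from prosubstrate reduced by living HepG2 cells, at successive time points over 40 h of compound exposure. Cells with reagent were preincubated 5 h at 37 °C before compound addition.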

Experiment [9] is described as follows: qHTS RealTime-Glo MT Cell Viability Assay in HEK293 cells - 32 hour (AID 1224868). Note: top concentration of the series differs between compounds; nearly all actives have a fitted effect of over 50% in size. An outline of the steps:
(§2)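 Viability tracked continuously by luminescence as live cells reduce a prosubstrate for NanoLuc; HEK293 cells preincubated 5 h, compound-treated at 37 C, and read at 0, 8, 16, 24, 32 and 40 h.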

Experiment [10] can be described thus: A CellTox Green Cytotoxicity Assay to monitor cytotoxicity in HEK293 cells - 0 hour (AID 1224869). Note: nearly all actives have a fitted effect of over 50% in size. The method in brief:
(§3)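 Tox21 screen in HEK293: membrane-impermeant cyanine dye fluoresces on binding dead-cell DNA; compound pinned 5 h post-seeding, plates held at 37 C, signal read repeatedly through 40 h.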

A short description of experiment [11]: qHTS RealTime-Glo MT Cell Viability Assay in HepG2 cells - 40 hour (AID 1224870). Note: nearly all actives have a fitted effect of over 50% in size. The method in brief:
(§4)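 HepG2 cells (600/well) mixed with RealTime-Glo MT reagent, settled 5 h at 37 C/5% CO2 before compound addition. Nonlytic NanoLuc luminescence from viable-cell prosubstrate reduction read repeatedly during 40 h treatment at 37 C.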

Experiment [12] is described as follows: A CellTox Green Cytotoxicity Assay to monitor cytotoxicity in HEK293 cells - 40 hour (AID 1224871). Note: nearly all actives have a fitted effect of over 45% in size. An outline of the steps: as §3
Experiment [13] is described as follows: qHTS RealTime-Glo MT Cell Viability Assay in HEK293 cells - 16 hour (AID 1224872). The method in brief:
as §2

Experiment [14] is described as follows: qHTS RealTime-Glo MT Cell Viability Assay in HepG2 cells - 8 hour (AID 1224873). Note: nearly all actives have a fitted effect of over 55% in size. An outline of the steps: as §4
Experiment [15] can be described thus: qHTS RealTime-Glo MT Cell Viability Assay in HEK293 cells - 40 hour (AID 1224874). Note: nearly all actives have a fitted effect of over 50% in size. Particulars: RealTime-Glo luminescence; max response: hits give low values. An outline of the steps: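 HEK293 + NanoLuc + prosubstrate, 600 cells/well; 5 h, 37 C/5% CO2; compound 23 nL in DMSO by pintool; 37 C; luminescence read at 0, 8, 16, 24, 32 and 40 h time points.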
Experiment [16] in a line: A CellTox Green Cytotoxicity Assay to monitor cytotoxicity in HEK293 cells - 24 hour (AID 1224875). Note: nearly all actives have a fitted effect of over 45% in size. An outline of the steps: as §3
Experiment [17] can be described thus: A CellTox Green Cytotoxicity Assay to monitor cytotoxicity in HepG2 cells - 16 hour (AID 1224876). Note: nearly all actives have a fitted effect of over 45% in size. An outline of the steps: (§5)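 Measurements at 0, 8, 16, 24, 32 and 40 h of treatment captured CellTox Green fluorescence in HepG2 cells that had been co-plated with reagent and preincubated 5 h at 37 C/5% CO2.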
The nature of experiment [18]: qHTS RealTime-Glo MT Cell Viability Assay in HepG2 cells - 32 hour (AID 1224877). Note: nearly all actives have a fitted effect of over 55% in size. The method in brief: as §1
A short description of experiment [19]: A CellTox Green Cytotoxicity Assay to monitor cytotoxicity in HepG2 cells - 24 hour (AID 1224878). Note: nearly all actives have a fitted effect of over 45% in size. An outline of the steps:
as §5

Experiment [20] in a line: A CellTox Green Cytotoxicity Assay to monitor cytotoxicity in HepG2 cells - 40 hour (AID 1224879). Note: nearly all actives have a fitted effect of over 40% in size. An outline of the steps: as §5
% is set by controls: 0 for no effect and ±100 for the full control effect.

Thyrotropin receptor (Homo sapiens), sequence (P16473 whole entry, looked up): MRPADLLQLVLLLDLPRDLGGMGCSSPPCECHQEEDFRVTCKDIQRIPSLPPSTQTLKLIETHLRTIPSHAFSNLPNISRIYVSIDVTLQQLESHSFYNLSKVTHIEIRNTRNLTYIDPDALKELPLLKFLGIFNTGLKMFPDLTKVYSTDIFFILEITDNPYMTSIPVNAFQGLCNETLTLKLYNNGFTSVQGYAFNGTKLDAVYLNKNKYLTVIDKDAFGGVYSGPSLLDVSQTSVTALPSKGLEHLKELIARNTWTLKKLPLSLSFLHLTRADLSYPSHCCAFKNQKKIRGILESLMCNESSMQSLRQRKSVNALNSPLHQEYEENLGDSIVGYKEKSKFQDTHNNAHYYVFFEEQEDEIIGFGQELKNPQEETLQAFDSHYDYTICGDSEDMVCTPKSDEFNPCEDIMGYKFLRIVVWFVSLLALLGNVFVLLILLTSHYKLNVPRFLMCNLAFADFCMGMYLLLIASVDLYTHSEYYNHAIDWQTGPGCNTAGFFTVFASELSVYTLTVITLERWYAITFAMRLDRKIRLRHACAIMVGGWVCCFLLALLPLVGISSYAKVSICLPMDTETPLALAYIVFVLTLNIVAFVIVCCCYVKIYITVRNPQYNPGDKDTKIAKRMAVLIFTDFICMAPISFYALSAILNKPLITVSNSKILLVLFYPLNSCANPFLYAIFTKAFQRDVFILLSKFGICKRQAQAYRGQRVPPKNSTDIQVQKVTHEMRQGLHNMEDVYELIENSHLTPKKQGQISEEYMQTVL

Consider `CC(C)C[C@H](NC(=O)OCC1c2ccccc2-c2ccccc21)C(=O)O`, for which the Potency result in experiment [1], in [2], in experiment [3], in experiment [5], in experiment [6] and in experiment [8] was “inactive” in each case. In addition, the Potency entry in [9], in [10], in [11], in experiment [12], in experiment [13] and in experiment [16] was “inactive” throughout. Also, the Potency result in experiment [17], in experiment [18], in experiment [19] and in experiment [20] was “inactive” throughout. The call in [4] and in experiment [14] was inactive. In experiment [7], the activity change, positive = activation was 147% (active). Also, in [15], the max response was -12.9%.

`CC(C)CCCCCCc1ccc(OCCOCCO)cc1`: the Potency result in [1], in [2], in [3], in [5], in [6] and in experiment [8] was “inactive” throughout. Also, the Potency entry in experiment [9], in experiment [10], in experiment [11], in experiment [12], in experiment [13] and in [16] was “inactive” each time. In addition, the Potency result in experiment [17], in experiment [18], in experiment [19] and in [20] was “inactive” throughout. For the same compound, the result in [4] and in [14] was inactive. The activity change, positive = activation in experiment [7] was -10.7%. In experiment [15], the max response is 2.16%.

In the case of `C1CSCCS1`, the Potency entry in [1], in [2], in experiment [3], in experiment [5], in [6] and in experiment [8] was “inactive” throughout. In addition, the Potency entry in experiment [9], in [10], in [11], in experiment [12], in [13] and in experiment [16] was “inactive” throughout. Moreover, the Potency entry in [17], in experiment [18], in experiment [19] and in [20] was “inactive” throughout. The compound was called inactive in experiment [4] and in [14]. Further, in experiment [7], the activity change, positive = activation is 3.63%. The max response in experiment [15] is -4.02%.

Consider `NCCC(O)(P(=O)(O)O)P(=O)(O)O`, for which the Potency entry in experiment [1], in [2], in [3], in experiment [5], in experiment [6] and in experiment [8] was “inactive” each time. Moreover, the Potency entry in experiment [9], in experiment [10], in experiment [11], in experiment [12], in [13] and in experiment [16] was “inactive” in each case. The Potency entry in [17], in experiment [18] and in [20] was “inactive” throughout. The call in [4] and in experiment [14] was inactive. In addition, in experiment [7], the activity change, positive = activation was 4.61% [at 42.5 µM]. For the same compound, the max response in experiment [15] was 3.89%.

On to `CCN(CC)CC1CCCCN1CC(=O)N1c2ccccc2C(=O)Nc2cccnc21` (stereo not drawn), for which the Potency result in experiment [1], in [2], in experiment [3], in experiment [5], in [6] and in experiment [8] was “inactive” in each case. Besides, the Potency entry in experiment [9], in experiment [10], in [11], in experiment [12], in experiment [13] and in experiment [16] was “inactive” each time. In addition, the Potency result in experiment [17], in experiment [18], in [19] and in experiment [20] was “inactive” each time. The compound was classed as inactive in experiment [4] and in experiment [14]. Moreover, the activity change, positive = activation in [7] was 8.53% [at 42.5 µM]. Moreover, the max response in experiment [15] was 0.471%.

On to `OC[C@H]1O[C@@H](O[C@H]2[C@H](O)[C@@H](O)[C@H](O)O[C@@H]2CO)[C@H](O)[C@@H](O)[C@H]1O`, for which the Potency result in experiment [1], in experiment [2], in experiment [3], in experiment [5], in [6] and in [8] was “inactive” each time. Moreover, the Potency result in [9], in experiment [10], in experiment [11], in experiment [12], in experiment [13] and in experiment [16] was “inactive” each time. Besides, the Potency result in experiment [17], in experiment [18], in experiment [19] and in experiment [20] was “inactive” throughout. The call in experiment [4] was inactive. Further, in experiment [7], the activity change, positive = activation was 4.49%. Moreover, the max response in [15] was 0.3%.
